NS1 function inh: influenza NS1 inhibition; Potency, µM (top dose mostly 46.1 µM); hit rate 0.4% among 270,000; AID 2326; calls by dose curve; further: actives are rising curves; nearly all actives have a fitted effect of over 50% in size
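Recovery from NS1-induced slow growth read by OD600 in budding yeast switched to galactose assay medium (pH 6.0, -URA) at 1:100 dilution. Compound 23 nl per well; the matching strain lacking NS1 serves as control.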
Pf growth 96h: P. falciparum growth inhibition at 96 hour, primary screen for plastid delayed-death inhibitors; P. falciparum luciferase reporter growth, 96 h; Potency, µM (top dose mostly 28.7 µM), usual class: inhibitors; hit rate 6.9% among 320,000
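Erythrocytes infected with luciferase-expressing P. falciparum were dispensed at 2% hematocrit and 0.05% parasitemia (final), then incubated with compounds 96 hours at 37 C in 5% CO2. Luminescence after detection reagent addition reported growth.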
Shiga inhibitor: Shiga toxin inhibition | inhibition, % at 38.7 µM | hit rate 9.2% among 290,000 | Vero cells, Shiga toxin protein synthesis inhibition reporter | AID 2315; in the data active means inhibition mostly above about 28%, no sharp cut-off; inactive means mostly below about 43%
CHX counter: counter-screen hit for Shiga toxin inhibitors, cycloheximide | cell reporter, cycloheximide protein synthesis inhibition counterscreen | max response, % | hit rate 12% among 300,000; in the data active means max response mostly above about 13%, no sharp cut-off; inactive means mostly below about 14%; further: read at 38.3 µM for the half of the compounds with a filed dose
Pf growth 48h: inhibits P. falciparum growth in the first generation, 48 h; P. falciparum luciferase growth in erythrocytes, 48 h; Potency, µM (titrated, usually from 28.7 µM), actives largely listed as inhibitors; hit rate 5.9% among 310,000; AID 504832
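Erythrocytes infected with P. falciparum carrying an integrated firefly luciferase reporter (2% hematocrit, 0.1% parasitemia final) were exposed to compounds in RPMI 1640 with 0.5% Albumax at 37 C, 5% CO2. Growth inhibition was scored as reduced luminescence.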
Large screens that a line does not name were inactive. Rows were chosen to be rich in hits. Some 21% of all compounds tested hit in one or more screens of this group. Unless noted, the call rests on the fitted dose curve; in most records, active means well fitted inhibition curve with a large enough effect; inconclusive means small, poorly fitted or top-dose-only effect, or another doubt; inactive means no such curve, though single readings can be large or run the other way.

COc1ccc(OC)c2[nH]c(=O)c(CCNC(=O)CC(C)C)cc12	Pf growth 96h inconclusive
O=C(NCc1ccccn1)c1coc(=O)c(Br)c1	none
O=C(CSc1nnnn1CCCO)Nc1ccc2c(c1)OCO2	none (no result: NS1 function inh)
CCOc1ccc2nc(SCC(=O)NCc3ccc(OC)cc3)[nH]c2c1	Shiga inhibitor 63.4
O=C(Nc1ccnc(=O)[nH]1)c1sc2ccccc2c1Cl	none
CC(=O)Nc1cccc(OCCCNS(=O)(=O)c2ccc(C#N)cc2)c1	Pf growth 48h inconclusive
c1ccc([P+](CC[P+](c2ccccc2)(c2ccccc2)c2ccccc2)(c2ccccc2)c2ccccc2)cc1	none (no result: Pf growth 96h, Shiga inhibitor, CHX counter, Pf growth 48h)
Cc1ccc(CSCC(=O)N2CCN(c3ccccc3)CC2)cc1	Pf growth 96h 4.15µM
Cc1ccc(CNC(=O)c2ccc(NC(=O)CCS(=O)(=O)c3cccs3)cc2)cc1	Pf growth 96h inconclusive
C=CCOC(=O)C1=C(C)OC(N)=C(C#N)C1c1ccc(OC)c(CSc2ccccn2)c1 (stereo unspecified)	none
CCC(C(=O)O)C1OC(C(C)C(O)C(C)C(=O)C(CC)C2OC3(C=CC(O)C4(CCC(C)(C5CCC(O)(CC)C(C)O5)O4)O3)C(C)CC2C)C(C)CC1C (stereo unspecified)	Pf growth 96h 0.0338µM, Pf growth 48h 0.0536µM (no result: NS1 function inh, Shiga inhibitor, CHX counter)
Cc1ccc2c(c1)c(C1=NC(=S)NC1=O)c(O)n2C	none (no result: NS1 function inh)
CC1=Nn2c(nnc2-c2cc(-c3ccccc3)n[nH]2)SC1	Pf growth 96h inconclusive, Pf growth 48h inconclusive
CC(=O)Nc1ccc(-c2csc(NNC(=O)c3ccc(C)cc3)n2)cc1	none
C/C(=N\NC(=O)c1ccc(-n2cnnn2)cc1)c1ccc(Cl)cc1	none (no result: NS1 function inh, Shiga inhibitor, CHX counter)
COc1ccc(/C(=N/Nc2ncnc3ccccc23)C(=O)O)cc1	Shiga inhibitor 89, CHX counter 47, Pf growth 48h inconclusive
COc1ccc(C2C(C(=O)c3ccccc3)=C(C)Nc3nc4ccccc4n32)cc1OC (stereo unspecified)	Pf growth 96h 3.3µM
CCCC[C@@H]1CCCO[C@@](C(=O)NCc2ccc(S(C)(=O)=O)cc2)(C(F)(F)F)C1	none (no result: NS1 function inh, Pf growth 96h, Pf growth 48h)
COc1ccccc1NC(=O)Nc1nn(C)c2cccc(OC)c12	Pf growth 96h 11.7µM, Pf growth 48h inconclusive
CCc1nnc(NC(=O)c2ccc(NC(=O)C(C)C)cc2)s1	Shiga inhibitor 99, CHX counter 41
Cc1n[nH]c(C)c1S(=O)(=O)N1CCN(c2ccccn2)CC1	none
CCOC(=O)c1ccc(NC(=S)N2CCC(O)CC2)cc1	CHX counter 39
Cc1nc(S/C(=C/c2ccc(-c3cc(Cl)ccc3C)o2)C(=O)O)n[nH]1	Shiga inhibitor 103, CHX counter 29
COC(=O)c1cc(C)nc2c1C(=O)C(=O)C=C2N1CCOCC1	Pf growth 48h 13µM
C=CCN(c1cccc(C(F)(F)F)c1)S(=O)(=O)c1cccc(C(=O)OCC(=O)NCCC)c1	Pf growth 96h 13µM, Pf growth 48h inconclusive
O=C(NCCc1ccccc1)c1ccc(CS(=O)Cc2ccc(Cl)cc2)o1 (stereo unspecified)	none
CCN(CC)C(=O)CSc1nc2cc(S(=O)(=O)N3CCOCC3)ccc2n1CC	Pf growth 96h inconclusive
CC1(C)CC(/C=C/c2ccccc2)=Nc2ccccc2N1	Pf growth 96h inconclusive, Shiga inhibitor 83, CHX counter 52, Pf growth 48h inconclusive
COc1ccccc1CN1CC(C(=O)NCc2c(F)ccc(C)c2F)CCC1=O (stereo unspecified)	Pf growth 96h inconclusive, Shiga inhibitor 82, CHX counter 47
O=C(COC(=O)COc1ccc(Cl)cc1)Nc1ccc(N2CCOCC2)cc1	Pf growth 48h inconclusive
Cc1noc(C)c1C(=O)OCC(=O)c1c[nH]c2ccccc12	Pf growth 96h inconclusive, Pf growth 48h 9.3µM
COc1ccc(S(=O)(=O)N2CCOC23CCN(S(=O)(=O)c2cc(F)ccc2F)CC3)cc1	Pf growth 96h inconclusive (no result: NS1 function inh, Shiga inhibitor, CHX counter)
CN(C)C=NC(=O)c1cc(C(=O)c2ccccc2Cl)c[nH]1	Pf growth 96h inconclusive
CCOc1c(Br)ccc2c1sc1nc[nH]c(=O)c12	Pf growth 96h 9.3µM
CCS(=O)(=O)N1CCC(C(=O)Nc2cc(C)ccc2O)CC1	Pf growth 96h 12µM
CC(C)CSC1=NSC2=NC(=O)/C(=C\c3cccs3)C(=N)N12	Shiga inhibitor 101.7, CHX counter 67.5
COc1ccc(CNC(=O)C2CCC(=O)N(CC3CCCCC3)C2)cc1 (stereo unspecified)	Pf growth 96h 2.3µM
CC1=NN(c2ccccc2)C(=O)/C1=C\c1ccc(Oc2ccc([N+](=O)[O-])cc2[N+](=O)[O-])cc1	none
COc1ccc2nc(C)cc(Nc3ccc(N4CCOCC4)cc3)c2c1	Pf growth 48h 2.9µM
O=C(CCCC(=O)Nc1cccc(Br)c1)N/N=C/c1cc([N+](=O)[O-])ccc1O	Pf growth 48h 10µM
CCOC(=O)c1nnn(CC(=O)N2N=C(c3ccccc3)CC2c2ccccc2)c1C(=O)OCC (stereo unspecified)	Pf growth 96h inconclusive, Pf growth 48h 11.7µM
O=C(C1CC(c2cccc(Br)c2)=NO1)N1CCc2ccccc2C1 (stereo unspecified)	CHX counter 17.6
CCc1ccc(C2=NN(C(=O)OC)C(O)(C(F)(F)F)C2)cc1 (stereo unspecified)	Shiga inhibitor 62, CHX counter 37
CC(C)c1ccc(NC(=O)Cc2ccc(NC3=NC4CS(=O)(=O)CC4S3)cc2)cc1 (stereo unspecified)	none
Cn1nnc(NC(=S)NC(=O)c2cccc3ccccc23)n1	Pf growth 96h 13µM, Pf growth 48h inconclusive
CCOC(=O)c1c(C)[nH]c(C)c1C(=O)COC(=O)CCOc1ccccc1OC	none
Cn1nc(-c2ccc3c(c2)OCCO3)c2ccccc2c1=O	none (no result: NS1 function inh)
COc1cccc(/C=N/NC(=O)CNC(=O)c2ccncc2)c1O	none
CC(C(=O)c1ccccc1)[n+]1cccc(Br)c1 (stereo unspecified)	none
FC(F)(F)c1ccccc1NC(=S)N1CCCC1	none
C=CCc1cccc(CNc2ccc(Br)cc2)c1O	Pf growth 96h inconclusive, Pf growth 48h 12µM
Cc1cc2cc(C)c3nnc(SCC(=O)N4CCc5ccccc54)n3c2cc1C	none
Cn1c(=O)n(C/C=C/c2ccccc2)c(=O)c2c1nc1n2CCCN1c1ccc(F)cc1	Pf growth 96h inconclusive, Pf growth 48h 12µM
Cc1cc(-c2ccc(C)c(S(=O)(=O)NCCCN3CCN(c4ccccc4F)CC3)c2)on1	Pf growth 96h 4.7µM, Pf growth 48h inconclusive
COc1ccc(N(Cc2cc3ccc(C)cc3[nH]c2=O)C(C)=O)cc1	Pf growth 96h inconclusive, Pf growth 48h inconclusive
C[C@@H]1OC(O[C@H]2[C@H](Oc3cc(O)c4c(=O)c(O)c(-c5ccc(O)cc5)oc4c3)O[C@H](CO)[C@@H](O)[C@@H]2O)[C@H](O)[C@H](O)[C@H]1O (stereo partly specified)	none (no result: NS1 function inh, Pf growth 96h, Pf growth 48h)
CCOc1ncccc1C(=O)OCc1ccc(C(=O)OC)cc1	Shiga inhibitor 98, CHX counter 81
CCOC(=O)c1ccc(NC(=O)c2ccc(CN3CCc4ccccc4C3)cc2)cc1	Pf growth 48h inconclusive
